Bioassay records deposited in PubChem by National Center for Advancing Translational Sciences (NCATS).
JMJD2A Tudor inh: inhibitors of human JMJD2A Tudor domain. 390,000 tested, 4.4% active. AlphaScreen JMJD2A-Tudor / H3K4me3 peptide binding. Potency, µM (doses to about 114 µM), for the others: at the highest dose activity change, negative = inhibition, actives largely listed as inhibitors. O75164; further: potency means the concentration at half of the fitted maximal effect; on the % scale 0 is the no-effect control and ±100 the full control effect; nearly all actives have a fitted effect of over 50% in size
G9a inh: inhibitors of human histone lysine methyltransferase G9a; G9a H3K9 monomethylation, AlphaScreen, 2 h; Potency, µM (series often up to 102 µM), inactives show at the top dose activity, negative = inhibition, hits mostly inhibitors; 350,000 tested, 8.8% active; further: potency means the concentration at half of the fitted maximal effect; on the % scale 0 is the no-effect control and ±100 the full control effect; nearly all actives have a fitted effect of over 75% in size
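Using a bead-based AlphaScreen, monomethylated H3K9 product from 2 h room-temperature reactions (G9a 20 nM, peptide 500 nM, SAM 20 uM) was detected with 0.5 ug/mL rabbit anti-H3K9me1 antibody.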
BAZ2B block: inhibitors of human BAZ2B bromodomain | Potency, µM (top dose mostly 114 µM), for the others: top-dose activity change, negative = inhibition, actives largely listed as inhibitors | AlphaScreen BAZ2B-H3K14Ac peptide displacement | 360,000 tested, 4.4% active; further: potency means the concentration at half of the fitted maximal effect; on the % scale 0 is the no-effect control and ±100 the full control effect; nearly all actives have a fitted effect of over 60% in size
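BAZ2B 50 nM plus b-H3(5-23)K14Ac 50 nM, PBS pH 7.4/0.01% Tween-20, 30 min RT; compound added (max 110 uM), 30 min RT; streptavidin donor/Ni-chelate acceptor beads 10 ug/mL final, 20 min dark; AlphaScreen read.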
HP1b chromo inh: inhibitors of HP1-beta chromodomain binding to methylated histone tails; AlphaScreen HP1-beta / biotin-H3K9me3 peptide binding; P83916; Potency, µM (highest dose often 114 µM), inactives show at the top dose activity change, negative = inhibition, usual class: inhibitors; 390,000 tested, 0.56% active; further: potency means the concentration at half of the fitted maximal effect; nearly all actives have a fitted effect of over 70% in size
Target sequence (P83916 whole entry, looked up): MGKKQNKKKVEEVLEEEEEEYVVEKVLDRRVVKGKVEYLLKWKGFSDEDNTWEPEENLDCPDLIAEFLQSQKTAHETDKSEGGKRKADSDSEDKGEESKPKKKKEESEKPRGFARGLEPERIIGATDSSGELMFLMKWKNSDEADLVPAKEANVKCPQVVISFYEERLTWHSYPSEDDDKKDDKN
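HP1-beta protein (50 nM final) preincubated 30 min at room temperature with biotinylated H3(1-18)K9me3 peptide (50 nM) in PBS pH 7.4, 0.01% Tween-20, then compound added for 30 min. AlphaScreen streptavidin donor/nickel chelate acceptor beads (10 ug/mL final), 30 min dark, luminescence read.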
12-LOX inh: ALOX12 (human) lipoxygenase inhibition | 580,000 tested, 1.1% active | P18054 | AID 1671190 | purified 12hLO, xylenol orange hydroperoxide absorbance | Potency, µM (doses to about 108 µM), for inactives: top-dose activity change, negative = inhibition, usual class: inhibitors; further: potency means the concentration at half of the fitted maximal effect; on the % scale 0 is the no-effect control and ±100 the full control effect
Target sequence (P18054 whole entry, looked up): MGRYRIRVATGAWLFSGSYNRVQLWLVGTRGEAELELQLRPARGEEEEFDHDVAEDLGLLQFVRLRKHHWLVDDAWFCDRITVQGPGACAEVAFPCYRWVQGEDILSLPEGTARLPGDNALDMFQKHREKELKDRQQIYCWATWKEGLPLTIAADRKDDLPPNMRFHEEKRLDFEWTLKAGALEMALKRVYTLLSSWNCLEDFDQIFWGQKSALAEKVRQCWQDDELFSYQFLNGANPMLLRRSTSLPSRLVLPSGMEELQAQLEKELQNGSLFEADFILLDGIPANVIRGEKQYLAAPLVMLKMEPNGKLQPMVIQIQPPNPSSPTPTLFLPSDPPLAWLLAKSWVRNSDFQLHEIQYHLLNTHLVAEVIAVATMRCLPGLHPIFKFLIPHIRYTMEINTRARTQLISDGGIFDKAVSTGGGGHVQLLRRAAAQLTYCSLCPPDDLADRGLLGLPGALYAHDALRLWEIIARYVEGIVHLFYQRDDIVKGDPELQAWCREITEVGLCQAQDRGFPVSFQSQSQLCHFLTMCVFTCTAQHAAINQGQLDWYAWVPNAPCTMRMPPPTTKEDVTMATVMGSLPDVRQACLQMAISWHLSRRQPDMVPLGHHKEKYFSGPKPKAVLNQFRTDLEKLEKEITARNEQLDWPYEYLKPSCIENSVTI
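Hydroperoxide product was detected by ferrous iron/xylenol orange as the 573 to 405 nm absorbance ratio. Arachidonic acid at 40 uM (final) was turned over for 30 min at room temperature by 150 nM human 12hLO, pH 7.0 Hepes buffer, after 15 min compound preincubation.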
PLK1 PBD inh: inhibitors of human PLK1 polo-box domain binding; Potency, µM, for inactives: max response, negative = inhibition, most hits filed as inhibitors; AID 720504; 360,000 tested, 2.8% active; Plk1 PBD binding of FITC phosphopeptide, fluorescence polarization; further: potency means the concentration at half of the fitted maximal effect; series mostly up to about 57 µM; on the % scale 0 is the no-effect control and ±100 the full control effect; nearly all actives have a fitted effect of over 65% in size
12-hLO cuvette: 12-hLO (human) inhibition, 8HQ series round 1; shares compounds with BAZ2B block; purified 12-hLO, cuvette UV 234 nm product formation; Potency, µM, most hits filed as inhibitors; 35 tested, 60% active; AID 2163;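 active means compounds that slowed 12-hLO product formation enough to yield a measured IC50 potency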
JMJD2E inh-1: blocks human JMJD2E demethylase activity; JMJD2E demethylase, FDH-coupled NADH fluorescence; Potency, µM (highest dose often 57 µM), inactives show at the top dose activity, negative = inhibition, actives largely listed as inhibitors; shares compounds with BAZ2B block; 130 tested, 89% active; AID 493212
JMJD2E inh-2: JMJD2E (human) demethylase inhibition, confirmation | shares compounds with JMJD2A Tudor inh | Recombinant JMJD2E, FDH-coupled NADH fluorescence (FDH is formaldehyde dehydrogenase) | Potency, µM (series often up to 56.8 µM), without a hit: top-dose activity change, negative = inhibition, most hits filed as inhibitors | 140 tested, 93% active | AID 2677
FDH counter: FDH (Pseudomonas putida) inhibition counter-screen. FDH enzyme assay, NADH fluorescence kinetic. Potency, µM (top dose mostly 56.7 µM), inactives show at the top dose activity, negative = inhibition, hits mostly inhibitors. 140 tested, 10% active. shares compounds with JMJD2A Tudor inh
JMJD2E MALDI inh: inhibitors of human JMJD2E demethylase; shares compounds with JMJD2A Tudor inh; Potency, µM, actives largely listed as inhibitors; 45 tested, 90% active; recombinant JMJD2E demethylation, MALDI-TOF-MS;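 active means compounds whose IC50 for blocking JMJD2E demethylation is below 100 µM; inconclusive means dose dependent effect but IC50 above 100 µM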
The depositor's hits bear a star; i = inactive; ? = inconclusive; · = not tested or not shown; [ ] = dose if it differs, or a comment. Only some compounds are listed: those with a hit (about 9% of all), similar ones and a draw of the others. Unless noted, the call rests on the fitted dose curve; in most records, active means well fitted curve in the direction sought with a large enough effect; inconclusive means small, poorly fitted or top-dose-only effect, or another doubt; inactive means no such curve, though single readings can be large; an effect the other way counts as inactive or inconclusive.

SMILES	JMJD2A Tudor inh	G9a inh	BAZ2B block	HP1b chromo inh	12-LOX inh	PLK1 PBD inh	JMJD2E inh-1	JMJD2E inh-2	FDH counter	others
CCC(=O)NC(c1ccc(C)cc1)c1ccc2cccnc2c1O (stereo not drawn)	79µM*	20%	22µM*	51%	-4%	6%	13µM*	13µM*	-18%	12-hLO cuvette=i
O=C(CS(=O)(=O)c1cccc(C(F)(F)F)c1)Nc1ccccc1Cl	6%	6%	-2%	26%	0%	-3%	·	·	·
COC(=O)c1ccc(O)c2ncccc12	·	·	·	·	·	·	20µM*	20µM*	-27%
CCn1c(SCc2nc3scc(-c4ccccc4)c3c(=O)[nH]2)nnc1-c1ccc(Cl)cc1	-4%	8%[59 µM]	9%	7%	-14%	3%	·	·	·
O=C(Nc1ccc(Oc2ccc(Cl)cc2)cc1)c1ncn[nH]1	-9%	46%[59 µM]	-2%	29%	2%	-5%	·	·	·
Oc1cc(-c2ccncc2)cc2cccnc12	45µM*	10%[12.7 µM]	2.8µM*	47%	?	·	32µM*	16µM*	-27%	JMJD2E MALDI inh=23*
CC(=O)NC(CC(=O)NCC(=O)Nc1ccc(F)c(F)c1)c1ccccc1 (stereo not drawn)	-3%	-16%	4%	36%	-15%	-2%	·	·	·
COC(=O)c1c(NC(=O)COc2ccc(Cl)cc2)sc(C)c1C	1%	-8%[59 µM]	0%	27%	-7%	·	·	·	·
Oc1cc(Nc2ccncc2)cc2cccnc12	20µM*	-27%[12.7 µM]	4µM*	41%	-2%	·	25µM*	25µM*	-9%	JMJD2E MALDI inh=20*
O=C(O)c1cc(Br)c(O)c2ncccc12	·	·	·	·	·	·	0.0073µM*	?	-18%
Oc1ccc(COC2CCCC2)c2cccnc12	·	-31%[12.7 µM]	13µM*	·	·	·	6.3µM*	6.3µM*	-9%
Oc1cccc2cc(C3CC3)cnc12	·	·	·	·	·	·	20µM*	20µM*	-18%
CCNC(=O)c1ccc(-n2c(-c3ccccc3)cc3c2CCCCC3)cc1	-28%	-10%[59 µM]	1%	19%	-7%	·	·	·	·
CCC(=O)NC(c1cccs1)c1cc(Cl)c2cccnc2c1O (stereo not drawn)	-14%	-2%	-5%	45%	-7%	4%	13µM*	13µM*	-18%	12-hLO cuvette=1µM*
O=C(OCc1nc2scc(-c3ccccc3)c2c(=O)[nH]1)c1ccco1	-18%	?	8%	20%	0%	-1%	·	·	·
CCC(=O)NC(c1ccc(C)cc1)c1cc([N+](=O)[O-])c2cccnc2c1O (stereo not drawn)	22µM*	?	4µM*	-16%	11µM*	?	13µM*	13µM*	-27%	12-hLO cuvette=2.3µM*
OCc1ccccc1NC(=S)Nc1cccnc1	-4%	-6%	-6%	13%	1%	-18%	·	·	·
CN(C)C(CNC(=O)C1CCN(S(=O)(=O)c2cccc(C(F)(F)F)c2)CC1)c1ccccc1 (stereo not drawn)	-12%	-14%	-4%	-2%	-10%	-3%	·	·	·
CC(C1CC1)N(Cc1ccccc1)S(=O)(=O)c1cc(S(C)(=O)=O)ccc1Cl (stereo not drawn)	·	·	·	·	4%	·	·	·	·
NC(=O)c1ccnc2c(O)cccc12	22µM*	-31%[0.501 µM]	1.8µM*	24%	-6%	·	3.2µM*	?	-27%
Oc1cc(NCCc2cccnc2)cc2cccnc12	40µM*	-47%[12.7 µM]	5.6µM*	54%	-30%	·	32µM*	32µM*	-27%	JMJD2E MALDI inh=?
O=C(c1cccs1)N1CCCc2ccccc21	-8%	12%[59 µM]	0%	27%	6%	-4%	·	·	·
O=C(NCc1ccco1)c1ccc(CS(=O)(=O)Cc2ccc(Cl)cc2)o1	-22%	-34%	-11%	16%	-24%	1%	·	·	·
CC1CCN(C(=O)Cn2cc(S(=O)(=O)CC(=O)N3CCOCC3)c3ccccc32)CC1	-3%	·	·	43%	-10%	2%	·	·	·
CN(C)CCCNC(=O)c1ccc(-c2cc(O)c3ncccc3c2)cc1	20µM*	5%[12.7 µM]	7.1µM*	-33%	-18%	·	32µM*	16µM*	0%
SMILES	JMJD2A Tudor inh	G9a inh	BAZ2B block	HP1b chromo inh	12-LOX inh	PLK1 PBD inh	JMJD2E inh-1	JMJD2E inh-2	FDH counter	others
COc1ccc(NC(=O)NC2CCCc3ccccc32)cc1OC (stereo not drawn)	-6%	57%	-24%	20%	1%	-2%	·	·	·
Oc1cccc2c(-c3nn[nH]n3)ccnc12	13µM*	13%[12.7 µM]	3.2µM*	36%	?	·	18µM*	10µM*	-18%	JMJD2E MALDI inh=18*
CN(C)c1cnc2c(O)cccc2c1	·	·	·	·	·	·	20µM*	18µM*	-27%
Oc1cc(-c2ccc(N3CCCCC3)nc2)cc2cccnc12	-28%	-3%[12.7 µM]	9%	58%	·	·	26µM*	32µM*	-73%
CCCN(C(=O)CCc1nc(-c2ccc(C)cc2)no1)c1ccc(OCC)cc1	63%	71%[59 µM]	68%	81%	?	·	·	·	·
CCCS(=O)(=O)NC(=O)C1(C)CCN(C(=O)c2cc(OC)c(OC)c(OC)c2)C1 (stereo not drawn)	·	·	·	·	-2%	-8%	·	·	·
CN(C)c1ccc(-c2cc(O)c3ncccc3c2)cc1	?	-4%[12.7 µM]	1%	28%	-6%	·	16µM*	16µM*	-9%
Oc1ccc(COc2cccc3ccccc23)c2cccnc12	·	?	56µM*	·	·	·	10µM*	10µM*	-18%
Cc1nc2ccccn2c1C(=O)N/N=C/c1ccc(CNC(=O)C(=O)Nc2ccccc2)o1	-24%	8%[59 µM]	-24%	14%	6%	-10%	·	·	·
Nc1nc(NCCO)nc(N2CCCCCC2)c1[N+](=O)[O-]	-7%	-9%	-2%	25%	6%	2%	·	·	·
O=C(Oc1ccc2ccccc2c1)c1cncc(Br)c1	-1%	26%[59 µM]	-5%	42%	-13%	-8%	·	·	·
CCOCCSc1nc2c(c(=O)[nH]c(=O)n2C)n1CCCc1ccccc1	-21%	-39%	-1%	4%	-11%	-9%	·	·	·
COc1ccc(Nc2cc(O)c3ncccc3c2)cc1	·	17%[12.7 µM]	28µM*	·	·	·	11µM*	9.1µM*	-36%	JMJD2E MALDI inh=22*
COCCn1c(SCC(=O)N2CCCCCC2)nc2c([nH]c3ccccc32)c1=O	-10%	5%	-9%	21%	i	-1%	·	·	·
Oc1cc(Nc2cccnc2)cc2cccnc12	45µM*	-1%[12.7 µM]	7.9µM*	44%	-20%	·	32µM*	32µM*	-18%	JMJD2E MALDI inh=30*
NC(=O)CN1CCOCCN(CC(N)=O)CCOCC1	-15%	2%[59 µM]	23%	37%	·	-7%	·	·	·
COCC1CN(C(=O)c2ccc(OC)nc2OC)CC12CCNCC2 (stereo not drawn)	·	·	·	·	53%	·	·	·	·
Cc1cnc2c(O)cccc2c1	·	·	·	·	·	·	?	?	0%
